# A selection: hits, their analogues and other compounds. The true share with any hit is near 9.4%.
# NPC1 prom act: activators of NPC1 promoter | Huh7 NPC1 promoter luciferase reporter, 24 h | Potency, µM (top dose mostly 9.22 µM), inactives show top-dose activation, hits mostly activators | 320,000 tested, 2.4% active; further: % of control where 0% means no effect; nearly all actives have a fitted effect of over 60% in size
#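 Readout is luciferase luminescence, reflecting NPC1 promoter activation in stably transfected Huh7 cells after 24 h compound exposure at 37 °C in reduced-serum medium with 10% FBS.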
# Rab9 promoter act: Rab9 promoter activation. AID 485297. Potency, µM (doses to about 9.22 µM), for inactives: at the highest dose activation, negative = inhibition, hits mostly activators. Huh7 Rab9 promoter-luciferase reporter, luminescence, 24 h. 320,000 tested, 2.8% active; further: % of control where 0% means no effect; nearly all actives have a fitted effect of over 60% in size
#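 Promoter activation is measured as luciferase luminescence in Huh7 cells stably transfected with a Rab9 promoter–luciferase construct, following 24 h compound exposure at 37 °C and 10 min reagent incubation at ambient temperature.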
# ELG1 DNA repair: ELG1-dependent DNA repair inhibition; Potency, µM (doses to about 46.1 µM), without a hit: at the top dose activity change, negative = inhibition, actives largely listed as inhibitors; 330,000 tested, 2.3% active; HEK293T ELG1-luciferase reporter, luminescence, 16 h; DNA damage induced by 5-fluorouridine; further: on the % scale 0 is the no-effect control and ±100 the full control effect; nearly all actives have a fitted effect of over 55% in size
#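 Step one: seed 2,000 cells per well. Step two: pin-transfer compound or DMSO alongside 5-fluorouridine. Step three: incubate 16 hr, 37 °C, 5% CO2. Step four: add ONE-Glo, wait 30 min, read luminescence.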
# SMN2 splice enh: increases expression of the SMN2 splice variant | HEK293 SMN2-luciferase splicing reporter, luminescence, 30-36 h | AID 1458 | Potency, µM (titrated, usually from 46.1 µM), for inactives: at the highest dose activity change, positive = activation, most hits filed as activators | 210,000 tested, 2.8% active; further: % of control where 0% means no effect; nearly all actives have a fitted effect of over 55% in size
#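 HEK293 cells carry an SMN2 […]–luciferase reporter in which exon 7 inclusion puts luciferase in frame. Cells were plated 10-12 h before compound addition, then incubated 30-36 h at 37C. ONE-Glo luminescence was read; sodium butyrate at 4.5 mM final served as control.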
# FLuc counter: firefly luciferase modulation, counter-screen for miR-21 project; P08659; purified FLuc, Km substrates, luminescence inhibition; Potency, µM (highest dose often 57.5 µM), for inactives: at the top dose activity change, negative = inhibition, most hits filed as inhibitors; 360,000 tested, 6.9% active;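 further: plate controls were vehicle for no effect and reference inhibitor for full effect; nearly all actives have a fitted effect of over 55% in size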
# Target sequence (P08659 whole entry, looked up): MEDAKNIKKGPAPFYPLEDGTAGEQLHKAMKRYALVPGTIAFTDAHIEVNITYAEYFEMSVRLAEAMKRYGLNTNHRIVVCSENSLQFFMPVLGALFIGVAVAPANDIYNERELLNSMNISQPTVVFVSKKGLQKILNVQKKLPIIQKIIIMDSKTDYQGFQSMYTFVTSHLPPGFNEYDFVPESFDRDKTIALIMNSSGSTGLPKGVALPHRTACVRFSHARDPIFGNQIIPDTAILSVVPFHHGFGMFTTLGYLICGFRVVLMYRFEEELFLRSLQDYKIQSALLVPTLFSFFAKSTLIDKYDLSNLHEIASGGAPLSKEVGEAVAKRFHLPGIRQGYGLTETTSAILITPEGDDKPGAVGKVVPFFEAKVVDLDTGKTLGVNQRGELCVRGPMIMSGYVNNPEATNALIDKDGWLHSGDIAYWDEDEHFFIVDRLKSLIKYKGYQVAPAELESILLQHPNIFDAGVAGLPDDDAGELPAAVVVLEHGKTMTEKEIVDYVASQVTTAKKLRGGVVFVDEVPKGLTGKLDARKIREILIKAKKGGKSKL
#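 Purified P. pyralis luciferase (10nM final) with 10uM D-luciferin and 10uM ATP (Km levels) in 50mM Tris acetate pH 7.5, 10mM Mg acetate, 0.01% Tween-20, 0.05% BSA; qHTS 6-point titration, ~60 µM downward; luminescence read.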
# ELG1 genotoxic: induces genotoxicity in HEK293T cells with luciferase-tagged ELG1; HEK293T ELG1-luciferase reporter, luminescence, 16 h; Potency, µM (series often up to 46 µM), inactives show at the top dose activity change, positive = activation, actives largely listed as activators; 330,000 tested, 1.3% active; further: % of control where 0% means no effect; nearly all actives have a fitted effect of over 60% in size
#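 HEK293T cells expressing luciferase-tagged ELG1 were treated with compound or DMSO for 16 hr at 37°C. Luciferase activity was then read after 30 min with ONE-Glo at room temperature; rising signal flags genetic stress.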
# Active calls of the source: *; ? = inconclusive; . = no result given; [ ] = another dose, or the depositor's remark. The call rests on the fitted dose curve; in most records, active means well fitted curve in the direction sought with a large enough effect; inconclusive means small, poorly fitted or top-dose-only effect, or another doubt; inactive means no such curve, though single readings can be large; an effect the other way counts as inactive or inconclusive. Potency means the concentration at half of the fitted maximal effect.
SMILES,NPC1 prom act,Rab9 promoter act,ELG1 DNA repair,SMN2 splice enh,FLuc counter,ELG1 genotoxic
O=C1O/C(=C/c2ccccc2)c2ccccc21,-2.5%,2.8%,6.2%,8.9%,12µM*,-1.8%
COc1cccc(CNC(=O)c2cccc(S(=O)(=O)N3CCN(c4ccc(F)cc4)CC3)c2)c1,-1.8%,2.9%,?,.,2.6%,28.8%
Cn1c(CN2CCOCC2)nnc1SCC(=O)Nc1ccc([N+](=O)[O-])cc1O,-2.8%,-0.1%,13µM*,.,1.3%,-9.9%
COC(=O)c1ccc(N=Nc2ccccc2)cc1,14.3%,?,?,19.5%,5.36µM*,1.7%
c1ccc(CSc2ccc(-c3ccccn3)nn2)cc1,0.794µM*,2.24µM*,?,0.794µM*,4.78µM*,2.31µM*
CCOc1ccc(Nc2nc(NCc3ccco3)nc(N)c2[N+](=O)[O-])cc1,1.5%,-0.1%,24.2%,.,1.8%,5.1%
Cc1ccc(-c2c3c(=O)n(C)c(=O)n(C)c3c3c(C)nc4ccccc4n23)cc1,.,.,.,-2.9%,-7.5%,.
CCc1cccc(NC(=O)C2CCN(C(=O)c3cnn(-c4ccccc4)c3-n3cccc3)CC2)c1,.,.,.,-38.4%,?,.
Cc1cccc(NC(=S)NC(=O)c2oc3ccccc3c2C)n1,1.26µM*,1.41µM*,?,.,?,?
COCCNC(=O)C(c1cccnc1)N(Cc1ccccc1)C(=O)Cn1nnc2ccccc21 (stereo not given),17.8%,?,?,26.2%,?,?
Cc1cc(S(=O)(=O)C(CNC(=O)COc2ccc(Cl)cc2)c2cccs2)ccc1F (stereo not given),.,.,.,.,-10.1%,.
Cc1ccc(C(=O)N/N=C/c2ccoc2)cc1C,?,?,?,.,26.9µM*,?
O=C(Nc1ccc(N2CCCC2)cc1)C(Cl)c1ccccc1 (stereo not given),-1.2%,24.7%,?,-10.1%,8.49µM*,10.9%
CC1(C)C(=O)Nc2ccccc2N1C(=O)COC(=O)c1cc(S(C)(=O)=O)ccc1Cl,-1.1%,-0.4%,15.7%,.,3.5%,0.4%
COc1ccc(OC(=O)c2nc(SCc3ccccc3F)ncc2Cl)cc1,.,.,.,-8.0%,1.4%,.
Cn1c(N)c(C(=O)c2cc(-c3ccccc3)nc3ccccc23)c(=O)n(C)c1=O,14.3%,8.9%,?,11.2µM*,5.36µM*,?
O=C(O)c1cc(-c2cccc([N+](=O)[O-])c2)n[nH]1,-1.7%,-9.7%,19.7%,-39.9%,?,2.0%
CCc1cccc(NC(c2ccccc2)c2nnc(-c3ccccc3F)o2)c1 (stereo not given),.,.,.,-4.8%,?,.
CC1CCC/C(=N/Nc2nc3ccccc3s2)C1 (stereo not given),22.0%,3.55µM*,?,11.2µM*,0.849µM*,?
CCCOc1ccc(C(=O)Nc2ccc(NC(=O)c3cccs3)cc2)cc1,0.6%,12.1%,0.6%,.,-2.8%,4.9%
COc1ccc(OC)c(NC(=O)CCCOc2cc(=O)n(C)c3ccccc23)c1,.,.,.,10.7%,-4.1%,.
CCCCCn1c(CCCNC(=O)c2ccccc2)nc2ccccc21,.,.,.,-25.2%,-11.1%,.
Cc1cc(N/N=C2/CCCc3ccccc32)nc2ccccc12,29.2%,?,?,-4.3%,7.57µM*,-5.4%
CC(Nc1ncnc2c1cnn2-c1cccc(Cl)c1)c1ccccc1 (stereo not given),.,.,.,.,23.9µM*,.
O=C(N/N=C/c1ccc([N+](=O)[O-])cc1)c1ccc(NS(=O)(=O)c2cccs2)cc1,-0.4%,6.1%,-10.9%,.,21.3µM*,1.3%
O=C(Nc1ccc(F)cc1)NC1CCN(Cc2ccccc2)CC1,-6.4%,-7.3%,-22.2%,-6.0%,4.4%,-7.2%
COc1cc(C#Cc2c(-c3cncn3C)n(C)c3ccc(-c4cc(OC)c(OC)c(OC)c4)cc23)cc(OC)c1,.,.,5.17µM*,.,.,-10.9%

# Assay outcomes from PubChem.
